Data on 26 compounds can be found in PubChem BioAssay AID449762 (Southern Research Specialized Biocontainment Screening …, 2010).

The campaign covered roughly 330,000 compounds. About 1,900 (0.58%) were called active. Not shown: some 4% with an inconclusive outcome. Not all results are given here. Measured potencies and affinities stand elsewhere. Values without a mark were called inactive. No stated cut-off is given here; in the data, inconclusive means inhibition above about 70% without an active follow-up result; inactive means below that.

This experiment can be described thus: M. tuberculosis growth inhibition, HTS (AID 449762).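 Further: bacterial growth assessed after seven days of incubation.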 The following applies: M. tuberculosis H37Rv growth inhibition, 7H9 media; at 25 µM; active compounds read high.
As a reminder, the inhibition is the relative decrease from the control value, in per cent. Consider `CS(=O)(=O)c1ccc(C(=O)Nc2cc(S(C)(=O)=O)ccc2Cl)cc1`, for which the inhibition was 2.11%.
For `COc1ccccc1C1C=C(c2ccc(C)cc2)Nc2nnnn21` (stereo unspecified) the value was -0.45%; for `COc1ccc(OC)c(C2C=C(c3ccc(C)c(C)c3)Nc3nnnn32)c1` (stereo unspecified), 4.57%.
As to `COC(=O)C(C)(C)ONC(=O)Nc1ccc(C)cc1`, the inhibition is 0.62%.
Turning to `COc1ccc(Cl)cc1N(CC(=O)NC(C)(C)C)S(=O)(=O)c1ccc(C)c([N+](=O)[O-])c1`, the inhibition was -3.67%.
`CCC(CC)C(=O)Nc1nnc(SCC(=O)N2CCN(c3ccccc3OC)CC2)s1`: the inhibition is 4.18%.
For the compound `Cc1ccc(C(=O)Nc2ccccc2Sc2ccccc2)cc1`, the inhibition is 9.64%.
Turning to `Cc1ccc(C(=O)CC(=O)c2ccccc2)cc1`, the inhibition was 61.8%.
As for `COc1ccc(C)cc1NC(=O)c1ccc(NC(=O)CC2SC(N3CCCC3)=NC2=O)cc1` (stereo unspecified), the inhibition was 1.94%.
As for `CCN(CC)CC1C(=O)N(c2ccc(OC)cc2)C1c1ccccc1` (stereo unspecified), the inhibition was -4.16%.
In the case of `COCCn1c(=O)[nH]c2cc(C(=O)N3CCN(c4ccccc4)CC3)ccc2c1=O`, the inhibition is 5.58%.
In the case of `COc1ccccc1CNC(=O)/C=C/c1ccc(Br)o1`, the inhibition is 3.6%.
Turning to `Cc1cc(/C=N/O)c(C)n1-c1ccccc1`, the inhibition was -2.51%.
For the compound `CN(C)c1ccc(/C=C/c2ccc3ccccc3[n+]2C)cc1`, the inhibition is 66.1%.
As for `CC(C)[C@H](NC(=O)c1cc2cc(Cl)ccc2n1C)C(=O)N[C@@H](C(=O)O)c1ccccc1`, the inhibition was -9.63%.
Consider `CCc1ccc(/C=C2/Sc3ccccc3N(CC(=O)NCCCN3CCOCC3)C2=O)cc1`, for which the inhibition is 38.4%.
As for `CC(C)(C)c1cc(-c2nc(N)nc(N)n2)cc(C(C)(C)C)c1`, the inhibition is 9.97%.
In the case of `CC(C)(C)c1ccc(-c2nc(N)nc(N)n2)cc1`, the inhibition was -3.01%.
To `NC(=O)c1cccc2c3c([nH]c12)CCCC3` belongs -3.75%; to `CCOC(=O)C1CCCc2c1[nH]c1c(C(=O)O)cccc21` (stereo unspecified), 9.6%.
With `CCOc1ccc(CCNC(=O)C2=C(C)C(=O)OC23CCCCC3)cc1OCC`, the inhibition was -0.34%.
To `C[C@H](CO)N1C[C@H](C)[C@@H](CN(C)C(=O)Nc2ccccc2)Oc2ccc(NC(=O)Cc3ccccc3)cc2C1=O` belongs 0.43%.
Turning to `CCOC(=O)Cn1nc(/C=C/c2ccc(OC)cc2)ccc1=O`, the inhibition was -1.75%.
Take `Cc1nn(C(C)(C)C)c(NC(=O)c2ccc(Cl)cc2)c1Br`: the inhibition was -3.55%.
Turning to `Cc1nn(C)c(NC(=O)c2ccccc2Cl)c1Br`, the inhibition is -4.03%.
Regarding `COc1cc(C)ccc1OCC(=O)Nc1ccccc1N1CCOCC1`, the inhibition was 0.365%.
